F508del corr: CFTR F508del correction in bronchial cells; CFBE cells, YFP halide quenching; stimulated with forskolin plus potentiator P3; % fluorescence drop versus neutral controls; hit rate 0.36% among 350,000; activity (quench increase), % at 7.58 µM; AID 720511;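 active means mean added fluorescence quench of at least 8% versus neutral control, with both replicates also reaching 8%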;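 further: cells transiently co-express mutant CFTR-F508del with the halide-sensitive YFP; corrector assay measuring rescue of mutant channel to the surface after 24 h compound exposure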
EWS-Fli inh: blocks EWS/Fli oncoprotein-driven transcription | A673 NR0B1-luciferase reporter, viability-normalised | inhibition, % at 12.6 µM | hit rate 0.67% among 350,000 | AID 651661;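 active means mean inhibition of at least 50% after viability correction, with every replicate also passing that limit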;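 further: firefly luciferase signal divided by Alamar Blue viability fluorescence both relative to DMSO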
FXN GAA850 act: increases GAA850 frataxin promoter reporter activity. activation, % at 6 µM. hit rate 0.56% among 360,000. HEK293 lucGAA850 FXN promoter luciferase reporter, 24 h; percent of 10 µM SAHA response. AID 540364;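 active means activation above the average of all compounds screened plus 3 SD, cutoff fixed separately per campaign, cut at about 7.5% in these data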;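 further: 0% = DMSO wells and 100% = 10 µM SAHA wells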
HIV Env fusion: inhibitors of HIV Env-mediated cell fusion | HeLa-JRFL Env/CEM21 cell fusion, luciferase | inhibition, % at 12.3 µM | hit rate 1.1% among 360,000 | AID 651610;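 active means mean replicate inhibition score of at least 50 and every replicate individually at or above 50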;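 further: 0% = plate neutral controls and 100% = maraviroc near 300 nM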
PAX8 inh HTS: lowers PAX8-driven luciferase in RMG-I cells; inhibition, % at 12.6 µM; hit rate 1.2% among 360,000; RMG-I TPO-luciferase reporter, SteadyGlo, 24 h;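 active means mean replicate inhibition at least 60% with every replicate also reaching 60%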;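 further: luciferase light reporting Pax8 driven TPO promoter activity; plate controls were median of neutral control wells for no effect and mitoxantrone controls for full effect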
GAA30 FXN cntr: counter-screen for GAA850 frataxin promoter activators: GAA30 promoter activation; hit rate 66% among 1,900; HEK293 lucGAA30 FXN promoter luciferase, 24 h; DMSO = 0%, 5 µM ipriflavone = 100%; AID 588350; shares compounds with FXN GAA850 act; activation, % at 6 µM;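 active means mean activation above the mean of solvent-only control wells plus 3 SD, cut at about 22% in these data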;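 further: counterscreen of GAA850 promoter hits where activity marks nonselective or luminescence artifacts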
FXN GAA850 conf: confirmation of GAA850 frataxin (FXN) promoter activators. shares compounds with FXN GAA850 act. HEK293 lucGAA850 FXN promoter luciferase reporter, 24 h; 100% = activation by SAHA. activation, % at 6 µM. hit rate 86% among 1,900;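 active means mean activation above a set limit taken from the primary screen, cut at about 8% in these data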;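 further: 0% = DMSO wells and 100% = 10 µM SAHA wells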
* = called active by the depositor; i = inactive; ? = inconclusive; . = no result given; [ ] = dose if it differs, or a comment. Hits are enriched below; roughly 2.5% of the tested compounds scored in any of these assays.

SMILES | F508del corr | EWS-Fli inh | FXN GAA850 act | HIV Env fusion | PAX8 inh HTS | GAA30 FXN cntr | FXN GAA850 conf
O=C(NCc1ccccc1)C1C(c2ccccc2)=Nc2ccccc2N1C(=O)c1cnccn1 (centres undefined) | 1 | -55 | . | 8 | -78 | . | .
COc1ccc(-c2csc(N3C(=N)SCC3=O)n2)cc1 | . | . | 10* | -277 | . | 96* | 28*
CC1S/C(=N/N=C2CCC(C(C)(C)C)CC2)NC1=O (centres undefined) | . | . | 14* | 14 | -20 | 28* | 7.6*
O=c1[nH]c2ccccc2nc1/C=C/c1ccc(O)cc1 | -1 | -45 | 7.6* | -53 | -52 | 121* | 35*
Cc1ccc(OCc2ccc([N+](=O)[O-])cc2)c([N+](=O)[O-])n1 | -1 | -78 | 8.4* | -160 | -134 | 117* | 34*
CCCN(C)C[C@@H]1Oc2cc(C#Cc3ccncc3)ccc2S(=O)(=O)N([C@@H](C)CO)C[C@@H]1C | -5 | 23 | . | -19[16.7 µM] | . | . | .
O=C(C[C@H]1C[C@H]2c3cc(NC(=O)NC4CCCC4)ccc3O[C@H]2[C@H](CO)O1)NCc1ccc2c(c1)OCO2 | 1 | -2 | . | -9[16.7 µM] | -11 | . | .
O=C(C[C@@H]1CC[C@H](NC(=O)Nc2ccc(C(F)(F)F)cc2)[C@@H](CO)O1)NCc1cccc(F)c1 | 0 | -7 | . | 12[16.7 µM] | 20 | . | .
Cc1cc(C(=O)Nc2ccc3c(c2)C(=O)N(C)[C@@H]2CC[C@H](CC(=O)NCC(F)(F)F)O[C@@H]2CO3)no1 | -2 | 2 | . | -16[16.7 µM] | -10 | . | .
c1ccc2c(c1)nnn2-c1ncnc2sccc12 | 2 | -55 | 10* | -24 | -18 | 93* | 31*
O=C(Nc1cccc(C(F)(F)F)c1)C(=O)N1CCCCC1 | -1 | -16 | 8.1* | ? | -46 | 53* | 21*
Cc1noc(C)c1NC(=O)N1C[C@H](O)COC[C@H]2O[C@H](CC(=O)NCC3CCCCC3)CC[C@@H]21 | 0 | -7 | . | . | -1 | . | .
CC(=O)NC[C@H]1[C@H](c2ccc(-c3ccccc3F)cc2)[C@@H](CO)N1C(=O)C1CC1 | 1 | -10 | . | . | -27 | . | .
CC(C)N1C(=O)S/C(=C\c2ccc(-c3ccc(Cl)c(C(=O)O)c3)o2)C1=O | 4 | -42 | 8.2* | -120 | -41 | 116* | 38*
O=C(NCCN1CCOCC1)c1cc(-c2cccs2)on1 | . | . | 17* | -361 | . | 116* | 55*
C[C@H](CO)N1C[C@H](C)[C@@H](CN(C)Cc2cccnc2)Oc2ncc(C#Cc3cccnc3)cc2C1=O | 2 | 1 | . | -15[16.7 µM] | . | . | .
Cc1cccc(N2C(=O)N3[C@H](c4ccc(Br)cc4)[C@@H]4C(=O)N(C(C)(C)C)C(=O)[C@@H]4[C@]3(C)C2=O)c1 | -1 | 5 | 14* | 112* | 7 | 28* | 16*
Cc1noc(C)c1NC(=O)Nc1ccc2c(c1)CC(=O)N([C@@H](C)CO)C[C@@H](C)[C@@H](CN(C)Cc1ccc(-c3ccccc3)cc1)O2 | 1 | 7 | . | -38[16.7 µM] | . | . | .
CCn1c(O)c(N=NC(=O)CNC(=O)Cc2ccccc2)c2ccccc21 | 3 | 6 | -1 | 19 | 22 | . | .
CO[C@@H]1CN(C)C(=O)c2cc(NC(=O)Nc3cccc(Cl)c3)ccc2OC[C@H](C)NC[C@H]1C | 2 | -8 | . | 25[16.7 µM] | 17 | . | .
C[C@H](CO)N1C[C@H](C)[C@H](CN(C)C(=O)CN2CCOCC2)Oc2ncc(C3=CCCCC3)cc2C1=O | 1 | -15 | . | 13[16.7 µM] | . | . | .
O=C(CCl)Nc1cc(S(=O)(=O)N2CCCCCC2)ccc1Cl | 2 | ? | 11* | 17 | -8 | -10 | 14*
Cc1ccccc1N=Nc1ccc(O)c2ncccc12 | . | -8 | 2 | 32 | 18 | . | .
COc1cccc2sc3cc(NCc4ccc(C)o4)ccc3c(=O)c12 | 0 | -43 | 7.7* | 1 | -68 | 88* | 34*
CCCNC(=O)N(C)C[C@@H]1Oc2cc(C#CC3CC3)ccc2S(=O)(=O)N([C@@H](C)CO)C[C@H]1C | 0 | -9 | . | 1[16.7 µM] | . | . | .
SMILES | F508del corr | EWS-Fli inh | FXN GAA850 act | HIV Env fusion | PAX8 inh HTS | GAA30 FXN cntr | FXN GAA850 conf
CO[C@@H]1CN(C)C(=O)c2cc(NC(=O)c3cc(C)on3)ccc2OC[C@@H](C)N(C(=O)C2CCC2)C[C@H]1C | -2 | -6 | . | . | -5 | . | .
CC(C)N=c1scc(-c2ccco2)n1/N=C/c1ccc(O)c(O)c1 | . | . | 12* | -114 | . | 68* | 42*
COc1ccc(S(=O)(=O)Nc2ccc3c(c2)C(=O)N([C@@H](C)CO)C[C@@H](C)[C@H](CN(C)Cc2ccc4c(c2)OCO4)OCCCC[C@@H](C)O3)cc1 | 3 | -8 | . | -4[16.7 µM] | 2 | . | .
Cc1ccc(/C=N/NC(=O)c2csc3c2CCCC3)cc1 | . | . | 2 | . | . | . | .
C[C@H]1CN([C@@H](C)CO)C(=O)c2ccccc2-c2ccccc2CO[C@@H]1CN(C)Cc1ccc(F)cc1 | 1 | 0 | . | ? | -5 | . | .
CC(=O)N1CC[C@@H]2[C@H]1c1cc(-c3ccccc3)ccc1N(C)[C@H]2CO | -6 | -1 | . | . | 24 | . | .
[O-][N+]1=c2ccc(Nc3ccccc3)cc2=NC12CCCCC2 | . | . | 10* | 21 | 11 | 46* | 70*
O=C(Cc1ccccn1)N[C@H]1CC[C@H](CC(=O)N2CCCCC2)O[C@H]1CO | 2 | -2 | . | -9[16.7 µM] | -1 | . | .
Cc1cc(Cl)ccc1OCC(=O)N1CCCN(C(=O)COc2ccc(Cl)cc2C)CC1 | . | . | 9.4* | 115* | 35 | 11 | 7
CCOC(=O)c1c(C)[nH]c(C(=O)OCCOc2ccccc2C)c1C | . | -58 | 9.5* | -72 | -153 | 98* | 26*
Oc1csc(Cc2nc(-c3ccc(Br)cc3)cs2)n1 | -1 | -108 | 7.6* | -61 | -156 | 96* | 38*
CO[C@@H]1CN(C)C(=O)c2ccc(NS(=O)(=O)c3cccc(Cl)c3)cc2OC[C@@H](C)N(C(=O)Cc2cccnc2)C[C@H]1C | 1 | 5 | . | . | 2 | . | .
CS(=O)(=O)c1ccc(S(=O)CC(=O)OCc2ccccc2)c([N+](=O)[O-])c1 (centres undefined) | 2 | 64* | 95* | -175 | 107* | -91 | -17
CCOC(=O)c1oc2c(c1C)/C(=N/O)CCC2 | . | . | 8.0* | -161 | -123 | 65* | 23*
Cc1ccc(S(=O)(=O)Nc2ccc3c(c2)C(=O)N([C@H](C)CO)C[C@@H](C)[C@@H](CN(C)S(=O)(=O)c2ccc(Cl)cc2)OCCCC[C@@H](C)O3)cc1 | 1 | 11 | . | 17[16.7 µM] | 49 | . | .
COc1ccc(CNC(=O)c2c(-c3cc(Cl)c(OC)c(Cl)c3)noc2C)cc1 | 1 | -2 | 10* | 42 | -15 | 17 | 11*
COn1c(SCC(N)=O)nc2ccccc2c1=O | . | . | 3 | . | . | . | .
Cc1ccc(Nc2ncccc2C(N)=O)cc1[N+](=O)[O-] | . | -49 | 10* | -66 | -202 | 100* | 27*
Cc1ccc2nc(-c3ccc(O)c(O)c3)cn2c1 | 2 | 1 | 10* | -15 | 13 | 122* | 49*
CN(C[C@H]1N[C@@H](CO)[C@@H]1c1ccccc1)C(=O)c1ccccn1 | -5 | 6 | . | . | -19 | . | .
CCCNC(=O)c1oc2ccc3c(c2c1C)C(=O)CC(C)(C)O3 | . | . | 7.9* | -325 | -157 | 107* | 36*

Bioassay records (PubChem)
